We go through 69 molecules from PubChem BioAssay AID376 (PDSP, 2006).

Molecules are shown by their SMILES. Screen size: about 2,000 compounds; about 250 (12%) were called active. No stated cut-off is given here; in the data, active means hERG blockade below about -20% or above about 20%; inactive means in between. Shown is part of a subset that was picked to be rich in actives.

The target in this assay is Voltage-gated inwardly rectifying potassium channel KCNH2 (Homo sapiens) (UniProt Q12809). In words: modulators of KCNH2 ion channel function, cellular (AID 376).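 Further: 0% = buffer alone and 100% = reference blocker.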 The following applies: hERG-expressing cells, channel activity single-concentration screen; concentration not given here.
Sequence of Voltage-gated inwardly rectifying potassium channel KCNH2 (Homo sapiens) (Q12809 whole entry, looked up): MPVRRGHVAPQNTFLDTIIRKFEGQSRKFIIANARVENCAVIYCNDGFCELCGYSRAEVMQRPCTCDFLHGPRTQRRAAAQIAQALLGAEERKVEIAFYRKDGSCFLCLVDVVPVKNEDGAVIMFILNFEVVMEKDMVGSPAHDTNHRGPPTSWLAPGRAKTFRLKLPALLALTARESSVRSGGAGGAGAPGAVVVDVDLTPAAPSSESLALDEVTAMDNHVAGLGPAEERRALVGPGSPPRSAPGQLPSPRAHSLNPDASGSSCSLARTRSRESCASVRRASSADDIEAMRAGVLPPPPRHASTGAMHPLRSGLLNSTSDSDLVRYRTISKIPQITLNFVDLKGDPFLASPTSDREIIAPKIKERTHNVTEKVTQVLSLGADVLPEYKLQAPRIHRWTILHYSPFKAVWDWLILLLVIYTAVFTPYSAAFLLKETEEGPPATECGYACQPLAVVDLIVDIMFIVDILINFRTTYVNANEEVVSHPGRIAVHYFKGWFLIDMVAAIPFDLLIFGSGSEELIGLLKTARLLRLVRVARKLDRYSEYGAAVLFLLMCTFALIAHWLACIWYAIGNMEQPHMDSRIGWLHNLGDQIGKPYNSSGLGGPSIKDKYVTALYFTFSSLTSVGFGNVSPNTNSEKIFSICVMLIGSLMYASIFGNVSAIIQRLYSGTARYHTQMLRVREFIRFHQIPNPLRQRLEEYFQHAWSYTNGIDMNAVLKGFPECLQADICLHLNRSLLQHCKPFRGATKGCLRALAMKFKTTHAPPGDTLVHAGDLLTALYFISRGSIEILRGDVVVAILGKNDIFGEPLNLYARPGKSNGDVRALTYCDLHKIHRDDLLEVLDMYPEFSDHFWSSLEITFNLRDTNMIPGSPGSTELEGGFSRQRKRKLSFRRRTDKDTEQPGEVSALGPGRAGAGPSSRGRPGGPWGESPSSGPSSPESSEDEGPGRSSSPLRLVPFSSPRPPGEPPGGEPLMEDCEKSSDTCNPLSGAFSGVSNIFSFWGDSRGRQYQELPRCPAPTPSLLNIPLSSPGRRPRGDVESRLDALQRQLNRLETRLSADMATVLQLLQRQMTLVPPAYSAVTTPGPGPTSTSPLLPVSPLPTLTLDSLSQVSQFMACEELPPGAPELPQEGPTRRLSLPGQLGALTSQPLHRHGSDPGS
As to `O=C(NC1(C(=O)O)CC1c1ccccc1)c1ccccc1` (centres undefined), the hERG blockade was 6.62% (inactive).
`[O-][n+]1c(CN2CCCCC2)nc2cccc3c2c1-c1ccccc1-3`: the hERG blockade is 41.6% (active).
Then `CC(C)c1ccccc1S(=O)c1ccccc1C(C)(C)O` (centres undefined), with -9.35% (inactive).
As for `CN(C)CC(O)c1ccc(Cl)c2ccccc12` (centres undefined), the figure is 28.3% (active); as for `CS(=O)(=O)Nc1ccc(Nc2c3ccccc3nc3ccccc23)cc1`, 30.8% (active); as for `CC1(C)OCC(C2OC3OC(C)(C)OC3C2N)O1` (centres undefined), -5.67% (inactive).
As for `Oc1ccc(Cl)cc1Cc1cc(Cl)cc(Cc2cc(Cl)ccc2O)c1O`, the figure is 20.3% (active).
Consider `COc1ccc2cc(C(=O)CCC(=O)O)ccc2c1`, for which the hERG blockade was -0.161% (inactive).
Regarding `CC(CN(C)C)C(O)(c1ccccc1)c1ccccc1` (centres undefined), the hERG blockade is 7.73% (inactive).
In the case of `COc1cccc2c1C(=O)c1c(O)c3c(c(O)c1C2=O)CC(O)(C(=O)CO)CC3OC1CC(N)C(O)C(C)O1` (centres undefined), the hERG blockade was 3.44% (inactive).
On to `CCOc1ccc2nc3cc(N=Nc4ccc(N)nc4N)ccc3c(N)c2c1`, for which the hERG blockade was 19.7% (inactive).
With `CN(C)CC(C)(C)CN1c2ccccc2Sc2ccccc21`, the hERG blockade was 22.5% (active).
Turning to `N=C(N)SC1c2ccccc2-c2cc([N+](=O)[O-])ccc21` (centres undefined), the hERG blockade is 50.8% (active).
For the molecule `OCC1OC(n2cnc3c(SCc4ccccc4)ncnc32)C(O)C1O` (centres undefined), the hERG blockade was 22.8% (active).
In the case of `CC(C)C(Sc1nc(N)nc2nc[nH]c12)C(=O)O` (centres undefined), the hERG blockade was 1.36% (inactive).
As to `O=C1c2ccccc2C(=O)c2c1ccc(N1C(=O)c3ccccc3C1=O)c2-c1c(N2C(=O)c3ccccc3C2=O)ccc2c1C(=O)c1ccccc1C2=O`, the hERG blockade is 15.5% (inactive).
On to `O=C(O)C(CCc1ccccn1)c1ccccc1` (centres undefined), for which the hERG blockade was 5.69% (inactive).
Take `CC(C)C(C(=O)O)N1C(=O)c2ccccc2C1=O` (centres undefined): the hERG blockade is 5.91% (inactive).
As for `Cn1c(CC(O)c2nc3ccccc3n2C)nc2ccccc21` (centres undefined), the figure is -5.68% (inactive); as for `O=C(O)C(CCc1ccccc1)N1C(=O)c2ccccc2C1=O` (centres undefined), 0.137% (inactive).
On to `O=C(O)CC12CC3CC(CC(O)(C3)C1)C2`, for which the hERG blockade was -8.63% (inactive).
For `Cc1cccc(CNc2ncnc3[nH]ncc23)c1`, the hERG blockade was -7.57% (inactive).
Regarding `CC(C)(C)NCC(O)c1ccc(O)c(CO)n1` (centres undefined), the hERG blockade is -0.947% (inactive).
As to `O=S(=O)(O)c1ccc(N=Nc2ccccc2)cc1`, the hERG blockade was -15.7% (inactive).
As to `NCCCc1c(-c2ccccc2)nc(N)[nH]c1=O`, the hERG blockade was -2.69% (inactive).
For the molecule `Nc1[nH]c(=S)[nH]c(=O)c1N=Nc1c(Br)cc(S(N)(=O)=O)cc1Br`, the hERG blockade was 6.92% (inactive).
As for `CC(NC(=O)c1ccccc1)(C(=O)O)C(=O)O`, the figure is -6.84% (inactive); as for `O=C1c2ccccc2C(=O)N1c1ccc(Cc2ccc(N3C(=O)c4ccccc4C3=O)cc2)cc1`, -0.893% (inactive).
As for `COC(=O)c1cc(-c2ccc3ccccc3c2)[nH]c(=O)c1C#N`, the figure is 2.57% (inactive); as for `CCCCN1CSC(=S)N(Cc2ccccc2)C1`, 13.4% (inactive); as for `CSc1ccc(NC(=O)C2CCCCC2C(=O)O)cc1` (centres undefined), 10.7% (inactive).
As to `NC(Cc1c[nH]c2ccc([N+](=O)[O-])cc12)C(=O)O` (centres undefined), the hERG blockade was 7.32% (inactive).
As to `CCOC(=S)SCC(=O)O`, the hERG blockade is 0.925% (inactive).
As for `C[N+]1(CC[N+]2(C)CCCC2c2cccnc2)CCCC1c1cccnc1` (centres undefined), the figure is 23.3% (active); as for `O=C(O)CCC1(C(=O)O)CCC(=O)c2ccccc21` (centres undefined), 6.22% (inactive).
On to `c1cc(CNCCN2CCNCC2)ccn1`, for which the hERG blockade is -17.5% (inactive).
Take `CC(=NO)c1cccc[n+]1Cc1ccccc1`: the hERG blockade is -12.2% (inactive).
`Cc1ccc(C(N)=Nc2ccccc2)cc1`: the hERG blockade was 8.7% (inactive).
On to `COc1ccc2nc3cc(Cl)ccc3c(Nc3ccc(O)c(CN4CCN(C)CC4)c3)c2c1`, for which the hERG blockade is 61.7% (active).
Turning to `Cc1cc(Cl)ccc1OCC(=O)Oc1c(Cl)c(Cl)c(Cl)c(Cl)c1Cl`, the hERG blockade was -9.38% (inactive).
For the molecule `c1cncc(CNCc2cccnc2)c1`, the hERG blockade was 5.77% (inactive).
As for `O=C(O)CSc1ccc([N+](=O)[O-])cc1[N+](=O)[O-]`, the hERG blockade was 2.18% (inactive).
Then `O=C(O)c1ccc(Oc2nc3ccccc3s2)cc1`, with 1.79% (inactive); and `COc1ccc2c(c1)N(CCC1CCCCN1C)c1ccccc1S2` (centres undefined), with 59.1% (active).
Then `CC(C)(SCc1ccccc1)C(N)C(=O)O` (centres undefined), with 2.47% (inactive); and `Cc1c(O)c(Br)c(C)c(O)c1Br` (tested in a mixture with another compound), with 12.5% (inactive); and `O=C1C=CC(=Nc2cccc3c(N=C4C=CC(=O)O4)cccc23)O1`, with -12% (inactive).
Then `O=C(O)CCNCC(=O)O`, with 2.22% (inactive).
Turning to `O=C(O)C=CC(=O)Nc1cccc2c1-c1ccccc1C2=O`, the hERG blockade is -8.93% (inactive).
In the case of `CN(C)CCCN=C(N)N`, the hERG blockade was -7.66% (inactive).
On to `Nc1cc2c(nc3c4ccccc4c(N)cc3[n+]2-c2cccc3ccccc23)c2ccccc12` (tested in a mixture with another compound), for which the hERG blockade is 51.9% (active).
Take `CN(C)c1ccc(C(=C2C=CC(=[N+](C)C)C=C2)c2ccccc2)cc1`: the hERG blockade was 40.6% (active).
Turning to `Nc1nc(-c2ccc3ccccc3c2)cc(-c2cc(-c3ccc4ccccc4c3)nc(N)n2)n1`, the hERG blockade was 2.73% (inactive).
On to `CC1=CC(C)(C)Nc2ccc(CSc3ccccc3)cc21`, for which the hERG blockade was 0.516% (inactive).
Regarding `Nc1ccc(S(=O)(=O)NCc2nccs2)cc1`, the hERG blockade is 17.3% (inactive).
For `O=C(O)C(=Cc1ccccc1)Cc1ccccc1`, the hERG blockade is -1.14% (inactive).
Turning to `OCC(CCc1c[nH]c2ccccc12)c1c[nH]c2ccccc12` (centres undefined), the hERG blockade was 53.3% (active).
Turning to `Cc1c2ccccc2c(CSC(=N)N)c2ccccc12`, the hERG blockade was 103% (active).
Consider `O=C(O)c1c(Br)c(Br)c(Br)c(Br)c1C1c2ccc(O)cc2Oc2cc(O)ccc21`, for which the hERG blockade was 2.46% (inactive).
Turning to `O=C(O)CCC(=O)c1ccc2ccc3cccc4ccc1c2c34`, the hERG blockade is -66.6% (active).
For `Nc1nc(N)nc(CCCCc2nc(N)nc(N)n2)n1`, the hERG blockade is 8.11% (inactive).
Turning to `CC1(C)SC2C(NC(=O)C3(N)CCCCC3)C(=O)N2C1C(=O)O` (centres undefined), the hERG blockade was -8.47% (inactive).
Regarding `CCN(CC)CC[n+]1ccc2c(C)c3[nH]c4ccc(O)cc4c3c(C)c2c1`, the hERG blockade is 45.4% (active).
Consider `CC(CCN)(CCN)[N+](=O)[O-]`, for which the hERG blockade was -18.2% (inactive).
Consider `CN(Cc1cc(Cl)cc(Cl)c1O)Cc1c(O)ccc2ccccc12`, for which the hERG blockade is 10.9% (inactive).
`C[N+](C)(N)Cc1nc(-c2ccc(Cl)cc2)no1`: the hERG blockade was 1.91% (inactive).
As to `COc1ccc(C(Nc2ccccn2)c2cc(C(C)(C)C)cc(C(C)(C)C)c2O)cc1` (centres undefined), the hERG blockade was 9.88% (inactive).
For `O=C(O)CCCN1CCCCC1`, the hERG blockade is -19.4% (inactive).
As for `COc1c(O)ccc2c1CN1CCc3cc4c(cc3C1C2)OCO4` (centres undefined), the hERG blockade was 22.7% (active).
